For 27 compounds, inhibition results are on record in PubChem BioAssay AID492992 (Johns Hopkins Ion Channel Center, 2010).

The inhibition is the change of the read-out against control, counted positive when it falls.

Hit rate of the full screen: of about 4,900 compounds, about 2,100 (43%) were called active.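 Rule for the calls: active = thallium signal inhibited by more than 5 SD of the compound-free buffer control wells, on both duplicate plates; inactive = the rest.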 The set was probably picked from earlier hits. The list is a sample of the results.

For this test, the target named is Potassium channel subfamily K member 9 (Homo sapiens) (UniProt Q9NPC2). Nature of the test: blockers of human TASK-3 (KCNK9) channel – HEK293 cells, thallium flux, duplicate, confirmation (AID 492992).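 For inhibition: 0% = assay buffer control wells without compound.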 The note with it: FluxOR thallium flux fluorescence, at 10 µM; hits give high values.
Potassium channel subfamily K member 9 (Homo sapiens), sequence (Q9NPC2 whole entry, looked up): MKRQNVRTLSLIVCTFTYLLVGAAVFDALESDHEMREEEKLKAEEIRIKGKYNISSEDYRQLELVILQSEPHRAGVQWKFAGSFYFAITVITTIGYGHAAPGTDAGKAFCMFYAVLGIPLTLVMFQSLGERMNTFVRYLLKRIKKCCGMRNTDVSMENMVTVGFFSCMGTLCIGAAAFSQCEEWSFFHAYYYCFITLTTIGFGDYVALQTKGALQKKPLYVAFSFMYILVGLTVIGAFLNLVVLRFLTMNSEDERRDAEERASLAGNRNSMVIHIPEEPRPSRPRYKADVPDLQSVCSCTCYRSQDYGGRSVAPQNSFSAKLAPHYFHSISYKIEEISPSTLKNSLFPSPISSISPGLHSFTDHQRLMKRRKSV
With `Cc1cccc(N2CCN(C(=O)c3cccc(S(=O)(=O)N4CCc5ccccc5C4)c3)CC2C)c1` (configuration not stated), the inhibition result is “inactive”.
Next, `O=C(CSCc1ccc(Br)cc1)Nc1ccc(S(=O)(=O)N2CCCCCC2)cc1`: “inactive”.
Next, `CN(c1ccccc1)S(=O)(=O)c1cccc(NC(=O)Cc2c(F)cccc2Cl)c1`: 67.5% (active); `Cc1ccc(NC2CCCN(C(=O)CCC3(C)CC3)C2)cc1C` (configuration not stated): “inactive”.
On to `O=C(COC(=O)c1ccccc1)Nc1ccccc1Sc1ccccc1`, for which the inhibition is 35% (active).
For `CCOC(=O)c1c(NC(=O)CSc2cn(CC)c3ccccc23)sc2c1CCC2` the value was “inactive”.
Next, `COc1ccc(C(C)=O)cc1COc1ccc(Cl)c(C)c1`: 46% (active); `CN(C)S(=O)(=O)N1CCC(Oc2cccc(C(=O)NCCCC3CCCC3)c2)CC1`: 62% (active).
Next, `COc1ccc(C(=O)C2CCCN(C(=O)c3cc(C)on3)C2)cc1F` (configuration not stated): “inactive”; `Cc1ccc(Cn2ccc(NC(=O)c3cc(C(C)C)on3)n2)cc1`: “inactive”.
As for `O=C(Cc1ccccc1)n1nc(-c2ccccc2)nc1NCc1ccco1`, the inhibition result is “inactive”.
For the compound `O=C(/C=C/NNC(=O)c1cccc(Br)c1)c1ccccc1`, the inhibition is 60% (active).
Consider `CCCCCn1c(=O)c(C(=O)OCC)c(Cl)c2ccccc21`, for which the inhibition is 45.5% (active).
For `Cc1ccc(CN2CCN(/N=C/c3ccco3)CC2)c(C)c1` the value was “inactive”; for `CCOc1ccc(OCc2ccc(C(=O)Nc3cccc(C)n3)o2)cc1`, “inactive”; for `COc1ccccc1N1CCN(c2ncnc3sc(C)c(-c4ccccc4)c23)CC1`, 56% (active).
Turning to `COc1cc(Cl)c(S(=O)(=O)N2CCN(Cc3ccc4c(c3)OCO4)CC2)cc1Cl`, the inhibition entry was “inactive”.
As for `O=C(NCCCc1ccccc1)c1cc(COc2c(F)cccc2F)on1`, the inhibition result is “inactive”.
For `CCOc1ccccc1NC(=O)C1CCCN(S(=O)(=O)c2ccccc2)C1` (configuration not stated), the inhibition result is “inactive”.
Next, `Cc1ccc(C(=O)c2c(NC(=O)c3ccncc3)sc3c2CCCC3)cc1`: “inactive”; `COc1cc(NC(=S)NCCSc2ccc(C)cc2)cc(OC)c1`: 27% (active).
For the compound `O=C(NCCc1ccccc1)c1ccc2c(c1)N(Cc1ccccc1)CCS2`, the inhibition entry is “inactive”.
Consider `Cc1cc(C)cc(OCC(=O)Nc2cc(NC(=O)COc3cc(C)cc(C)c3)cc(C(=O)O)c2)c1`, for which the inhibition result was “inactive”.
`COc1ccc(C(=O)C2CCCN(C(=O)c3ccc(OC)o3)C2)c(C)c1` (configuration not stated): the inhibition entry is “inactive”.
For `O=C(C[C@H]1C(=O)N(c2ccc(F)c(F)c2)C[C@@H]1Cc1ccccc1)Nc1ccccc1` the value was 39% (active); for `Cc1ccc2c(c1)N(C(=O)CCC(=O)N1CCc3ccccc3C1)CCO2`, “inactive”; for `CC(Oc1ccc2ccccc2c1)C(=O)NNC(=S)NC(=O)c1ccco1` (configuration not stated), “inactive”.
